Test systems include SK-MEL-2 melanoma; EKVX NSCLC; SN12C renal; UO-31 renal; TK-10 renal; CAKI-1 renal; A498 renal; CCRF-CEM leukemia; MOLT-4 leukemia; ACHN renal.
Experiment in all cases: NCI-60 one-dose screen, 48 h (100 = growth as untreated, 0 = no growth, -100 = all killed)
Settings in all cases: 10 µM unless noted

The record followed here is PubChem BioAssay (NCI).

About 83,000 compounds went through this panel and 20% of them were active in at least one assay; those are over-represented in the sample as a whole.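 A percent growth of 40 corresponds to 60% growth inhibition; 0 means no net growth; -100 means all cells died. Active threshold: below 10.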 Unmarked numbers belong to inactive results. Calls of active or inactive are those of the source.

Consider `COc1cc2ncnc(Nc3ccc(OCc4cccc(F)c4)c(Cl)c3)c2cc1NC(=O)C1CCCC1`, for which the growth in the test on SK-MEL-2 melanoma is 86.2%; in the test on EKVX NSCLC it was 37.6%; in the test on SN12C renal, 85.2%; in the test on UO-31 renal it was 30.5%; with TK-10 renal, 18.4%; in the test on CAKI-1 renal, 55.9%. Further, the figures for the growth in the test with A498 renal, in the test with CCRF-CEM leukemia and with MOLT-4 leukemia were 20.8%, 92.6% and 84%, respectively.
With `Cc1ccc(-c2nc3ccc(Cl)cc3c(=O)n2N2C(=O)CSC2c2ccccc2Cl)cc1` (stereo unspecified), the growth with SK-MEL-2 melanoma is 96.2%; in the test on EKVX NSCLC, 60%; in the test with SN12C renal, 69%; with UO-31 renal it was 67.2%; in the test with TK-10 renal, 74.6%; in the test on CAKI-1 renal, 60.3%. In addition, the growth was 84.8% in the test with A498 renal, 74.8% with CCRF-CEM leukemia and 82.7% with MOLT-4 leukemia.
As for `Cc1cc(Cl)nc(N(CCNc2ccnc3cc(Cl)ccc23)Cc2ccco2)n1`, the growth in the test on SK-MEL-2 melanoma was 55.8%; in the test with EKVX NSCLC, 63.6%; in the test on SN12C renal it was 33.5%; with UO-31 renal it was -33.5% (active); in the test on TK-10 renal it was 64%; in the test with ACHN renal, 17.7%. In addition, the values for the growth in the test with A498 renal, in the test with CCRF-CEM leukemia and in the test on MOLT-4 leukemia were 70.2%, 8.24% (active) and 6.36% (active), respectively.
For `Cc1cc(N(CCCNc2ccnc3cc(Cl)ccc23)Cc2ccco2)nc(N2CCOCC2)n1`, the growth is 93.2% in the test with SK-MEL-2 melanoma; 67.6% with EKVX NSCLC; 67.4% with SN12C renal; 46.8% with UO-31 renal; 110% with TK-10 renal; 95.3% in the test on ACHN renal. The growth with A498 renal is 59.1%; in the test with CCRF-CEM leukemia, 69.2%; in the test with MOLT-4 leukemia, 63.7%.
As to `Fc1ccc2c(c1)c(-c1nc(-c3c[nH]c4ncccc34)cs1)cn2CCCN1CCCCC1`, the growth was 106% in the test with SK-MEL-2 melanoma; 66% in the test with EKVX NSCLC; 63.1% in the test with SN12C renal; 44.4% in the test on UO-31 renal; 107% in the test with TK-10 renal; 71.7% in the test with ACHN renal. The growth is 77.8% in the test on A498 renal, 8.52% (active) in the test with CCRF-CEM leukemia and 12.9% in the test with MOLT-4 leukemia.
On to `Cc1cc(N2CCN(C)CC2)nc(N(CCNc2ccnc3cc(Cl)ccc23)Cc2ccco2)n1`, for which the growth in the test with SK-MEL-2 melanoma is 55.8%; with EKVX NSCLC, 57.2%; in the test on SN12C renal, 58.3%; in the test with UO-31 renal, 54.8%; in the test with TK-10 renal, 105%; with ACHN renal, 54.5%. In addition, the growth with A498 renal was 73.4%; with CCRF-CEM leukemia, 14.1%; in the test on MOLT-4 leukemia, 28.8%.
`COc1ccc2c(c1)c(-c1nc(-c3c[nH]c4ncccc34)cs1)cn2CCN`: the growth was 75.2% in the test on SK-MEL-2 melanoma; 50.1% with EKVX NSCLC; 78.2% in the test with SN12C renal; 48.5% with UO-31 renal; 71.9% in the test with TK-10 renal; 41.3% with ACHN renal. Besides, the growth with A498 renal is 72.2%; in the test on CCRF-CEM leukemia, 55.8%; with MOLT-4 leukemia, 46.4%.
On to `Cc1ccc(C)c2c1CCC2C(C)C` (stereo unspecified), for which the growth in the test on SK-MEL-2 melanoma is 110%; in the test on EKVX NSCLC it was 102%; in the test with SN12C renal, 98.6%; with UO-31 renal it was 88.5%; in the test with TK-10 renal, 95.6%; with CAKI-1 renal, 95.8%. Also, the growth is 110% in the test with A498 renal, 93.5% with CCRF-CEM leukemia and 86.4% with MOLT-4 leukemia.
On to `Cc1ccc(Cc2cnc(NC(=O)/C=C/c3cccc(C)c3)s2)cc1`, for which the growth in the test on SK-MEL-2 melanoma is 51.6%; with EKVX NSCLC, 29.4%; in the test on SN12C renal, 31.4%; with UO-31 renal, 33.7%; in the test on TK-10 renal it was 28.3%; in the test with CAKI-1 renal, 12.5%. Moreover, the figures for the growth in the test with A498 renal, in the test with CCRF-CEM leukemia and with MOLT-4 leukemia were -5.43% (active), 9.04% (active) and 16.7%, respectively.
Consider `CC(C)(C)n1cc(-c2ccnc(NCCCNS(=O)(=O)c3ccc(Cl)cc3)c2)c(-c2cccc(F)c2)n1`, for which the growth is 88.4% with SK-MEL-2 melanoma; 56.2% in the test with EKVX NSCLC; 73.9% with SN12C renal; 66.5% in the test on UO-31 renal; 111% with TK-10 renal; 77.9% in the test on CAKI-1 renal. In addition, the growth is 108% in the test with A498 renal, 66.7% in the test with CCRF-CEM leukemia and 55.1% with MOLT-4 leukemia.
For `Cc1cc2nc3c4cc(O)ccc4n(CCN(C)C)c3nc2cc1C`, the growth in the test on SK-MEL-2 melanoma is -42.9% (active); in the test with EKVX NSCLC it was 2.33% (active); in the test with SN12C renal it was 3.51% (active); in the test on UO-31 renal, -37.5% (active); in the test on TK-10 renal it was 5.14% (active); with CAKI-1 renal, -39% (active). Further, the growth in the test with A498 renal is 9.28% (active); in the test on CCRF-CEM leukemia, 9.31% (active); with MOLT-4 leukemia, 1.9% (active).
For the molecule `N=C(N)N=Nc1ccc(O)cc1`, the growth was 105% [100 µM] in the test on SK-MEL-2 melanoma; 96% [100 µM] in the test with EKVX NSCLC; 104% [100 µM] in the test on SN12C renal; 81.9% [100 µM] in the test on UO-31 renal; 124% [100 µM] with TK-10 renal; 53.4% [100 µM] in the test with CAKI-1 renal. For the same molecule, the growth in the test with A498 renal was 126% [100 µM]; with CCRF-CEM leukemia, 91.2% [100 µM]; in the test on MOLT-4 leukemia, 88.4% [100 µM].
As to `COc1ccc(O)c(-c2cc(-c3ccc(Cl)cc3)c(C#N)c(=O)[nH]2)c1`, the growth with SK-MEL-2 melanoma is 37.9%; in the test with EKVX NSCLC, 105%; in the test on SN12C renal, 77%; in the test on UO-31 renal it was 55%; in the test on TK-10 renal it was 87.3%; in the test with CAKI-1 renal it was 73.3%. The values for the growth in the test on A498 renal, in the test with CCRF-CEM leukemia and with MOLT-4 leukemia were 79.6%, 37.2% and 57.8%, respectively.
On to `Cc1cc(N2CCCC2)nc(N(CCNc2ccnc3cc(Cl)ccc23)Cc2ccco2)n1`, for which the growth is 77.1% in the test with SK-MEL-2 melanoma; 36.1% with EKVX NSCLC; 28.8% in the test on SN12C renal; 10.8% in the test with UO-31 renal; 63.8% with TK-10 renal; 39.6% with ACHN renal. Besides, the growth is 26.9% with A498 renal, 11% in the test on CCRF-CEM leukemia and -9.45% (active) in the test with MOLT-4 leukemia.
